Out of some 5,700 compounds screened, about 85 (1%) were called active. No stated cut-off is given here; in the data, active means p53-positive nuclei above about 36% (passing the limit was not always enough); inactive means the rest. Many of the other results were omitted from the sample, so actives are more common in it than they were. Peptide text beside a SMILES is read from it. * marks the point of attachment. Cbz = O=C(OCc1ccccc1)*

Assay [1] in a line: nuclear p53 accumulation, HPV+ cells – imaging, p53-positive nuclei imaging, 24 h, 48 h (AID 1508601). Particulars: 24/48 h.
Assay [2] concerns the target Cellular tumor antigen p53 (Homo sapiens) (UniProt P04637). The assay is described as above. Particulars: 24/48 h, stronger effect = higher value.
Where [3] appears, read: measured here: cell number at 24 h, Library stock concentration: 3.33 mM.
[4] abbreviates: measured here: cell number at 48 h, Library stock concentration: 3.33 mM.
Where [5] appears, read: Library stock concentration: 3.33 mM.
The mark [6] stands for this setting: measured here: p53 positive nuclei at 24 h, Library stock concentration: 3.33 mM.
[7] abbreviates: measured here: cell number at 24 h, Library stock concentration: 80 uM.
Setting [8] is: measured here: cell number at 24 h, Library stock concentration: 400 uM.
The mark [9] stands for this setting: measured here: cell number at 24 h, Library stock concentration: 2 mM.
The mark [10] stands for this setting: measured here: cell number at 24 h, Library stock concentration: 10 mM.
[11] abbreviates: measured here: cell number at 48 h, Library stock concentration: 80 uM.
Setting [12] is: measured here: cell number at 48 h, Library stock concentration: 400 uM.
[13] abbreviates: measured here: cell number at 48 h, Library stock concentration: 2 mM.
The mark [14] stands for this setting: measured here: cell number at 48 h, Library stock concentration: 10 mM.
Setting [15] is: Library stock concentration: 80 uM.
[16] abbreviates: Library stock concentration: 400 uM.
Where [17] appears, read: Library stock concentration: 2 mM.
[18] abbreviates: Library stock concentration: 10 mM.
The mark [19] stands for this setting: measured here: p53 positive nuclei at 24 h, Library stock concentration: 80 uM.
Where [20] appears, read: measured here: p53 positive nuclei at 24 h, Library stock concentration: 400 uM.
Where [21] appears, read: measured here: p53 positive nuclei at 24 h, Library stock concentration: 2 mM.
[22] abbreviates: measured here: p53 positive nuclei at 24 h, Library stock concentration: 10 mM.

Sequence of Cellular tumor antigen p53 (Homo sapiens) (P04637 whole entry, looked up): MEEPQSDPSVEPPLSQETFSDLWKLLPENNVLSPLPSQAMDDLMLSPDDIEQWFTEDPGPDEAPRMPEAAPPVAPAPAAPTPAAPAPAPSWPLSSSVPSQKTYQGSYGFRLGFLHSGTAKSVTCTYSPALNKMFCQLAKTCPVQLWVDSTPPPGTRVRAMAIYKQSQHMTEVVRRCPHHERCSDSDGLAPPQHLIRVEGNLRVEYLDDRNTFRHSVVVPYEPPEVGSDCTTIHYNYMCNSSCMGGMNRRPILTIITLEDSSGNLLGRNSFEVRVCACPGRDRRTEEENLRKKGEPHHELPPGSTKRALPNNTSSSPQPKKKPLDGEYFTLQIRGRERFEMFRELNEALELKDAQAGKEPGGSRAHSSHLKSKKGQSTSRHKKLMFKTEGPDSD

In the case of `O=C(Nc1ccccc1Br)NC1CCN(c2ccc(C(F)(F)F)cn2)C1` (stereo unspecified), the nuclei count, normalised in assay [1] (setting [3]) stood at 102%; in assay [1] (setting [4]) it was 96.3%. The p53-positive nuclei, normalised was -0.163% (inactive) in assay [2] (setting [5]) and -0.314% in assay [2] (setting [6]).

Turning to `CCCCC/C=C\C/C=C\C/C=C\C/C=C\CCCC(=O)C(F)(F)F`, the nuclei count, normalised in assay [1] (measured here: cell number at 24 h, concentration not given here) amounted to 108%; in assay [1] (measured here: cell number at 48 h, concentration not given here) it was 109%. Further, the p53-positive nuclei, normalised in assay [2] (concentration not given here) is -0.148% (inactive); in assay [2] (measured here: p53 positive nuclei at 24 h, concentration not given here) it was -0.0854%.

Take `Nc1ncn([C@@H]2O[C@@H](CO)[C@H](O)[C@@H]2O)c(=O)n1`: the nuclei count, normalised in assay [1] (setting [7]) stood at 122%; in assay [1] (setting [8]), 116%; in assay [1] (setting [9]), 110%; in assay [1] (setting [10]), 65.9%; in assay [1] (setting [11]), 122%; in assay [1] (setting [12]), 116%. For the same compound, the figures for the nuclei count, normalised in assay [1] (setting [13]) and in assay [1] (setting [14]) were 111% and 63.4%, respectively. In addition, the p53-positive nuclei, normalised in assay [2] (setting [15]) is -0.241% (inactive); in assay [2] (setting [16]), -0.762% (inactive); in assay [2] (setting [17]), -0.515% (inactive); in assay [2] (setting [18]), 0.325% (inactive); in assay [2] (setting [19]), 1.31%; in assay [2] (setting [20]) it was -0.12%. The p53-positive nuclei, normalised came to 0.0304% in assay [2] (setting [21]) and 0.106% in assay [2] (setting [22]).

In the case of `CC(C)CC(C=O)NC(=O)C(CC(C)C)NC(=O)C(CC(C)C)NC(=O)OCc1ccccc1` (stereo not drawn) (Cbz-Leu-Leu-Leu-aldehyde; configuration not given here), the nuclei count, normalised was 112% in assay [1] (measured here: cell number at 24 h, Library stock concentration: 46 uM); 112% in assay [1] (measured here: cell number at 24 h, Library stock concentration: 278 uM); 62% in assay [1] (measured here: cell number at 24 h, Library stock concentration: 1.67 mM); 46.1% in assay [1] (setting [3]); 59.9% in assay [1] (setting [10]); 111% in assay [1] (measured here: cell number at 48 h, Library stock concentration: 46 uM). The nuclei count, normalised was found to be 104% in assay [1] (measured here: cell number at 48 h, Library stock concentration: 278 uM); 46.9% in assay [1] (measured here: cell number at 48 h, Library stock concentration: 1.67 mM); 38.7% in assay [1] (setting [4]); 46.7% in assay [1] (setting [14]). The p53-positive nuclei, normalised was -0.152% (inactive) in assay [2] (Library stock concentration: 46 uM); 0.0393% (inactive) in assay [2] (Library stock concentration: 278 uM); 92% (active) in assay [2] (Library stock concentration: 1.67 mM); 92% (active) in assay [2] (setting [5]); 106% (active) in assay [2] (setting [18]); 0.0832% in assay [2] (measured here: p53 positive nuclei at 24 h, Library stock concentration: 46 uM). The p53-positive nuclei, normalised is -0.0262% in assay [2] (measured here: p53 positive nuclei at 24 h, Library stock concentration: 278 uM); 44.6% in assay [2] (measured here: p53 positive nuclei at 24 h, Library stock concentration: 1.67 mM); 87.5% in assay [2] (setting [6]); 135% in assay [2] (setting [22]).

Turning to `CC(=O)NC(CC(C)C)C(=O)NC(CC(C)C)C(=O)NC(C=O)CCCN=C(N)N` (stereo unspecified), the nuclei count, normalised in assay [1] (setting [7]) turned out to be 88.7%; in assay [1] (setting [8]) it was 87.3%; in assay [1] (setting [9]), 62.5%; in assay [1] (setting [10]) it was 67.4%; in assay [1] (setting [11]), 91.5%; in assay [1] (setting [12]), 90.5%. Besides, the figures for the nuclei count, normalised in assay [1] (setting [13]) and in assay [1] (setting [14]) were 69% and 72.9%, respectively. Also, the p53-positive nuclei, normalised was 0.011% (inactive) in assay [2] (setting [15]); -0.0354% (inactive) in assay [2] (setting [16]); -0.0908% (inactive) in assay [2] (setting [17]); -0.0909% (inactive) in assay [2] (setting [18]); -0.0474% in assay [2] (setting [19]); -0.0442% in assay [2] (setting [20]). In addition, the figures for the p53-positive nuclei, normalised in assay [2] (setting [21]) and in assay [2] (setting [22]) were 0.0943% and -0.12%, respectively.

For `CC(NC(=O)C(Cc1ccccc1)NC(=O)OCc1ccccc1)C(=O)CF` (stereo unspecified), the results for the nuclei count, normalised in assay [1] (setting [3]) and in assay [1] (setting [4]) were 108% and 101%, respectively. The p53-positive nuclei, normalised in assay [2] (setting [5]) is -0.054% (inactive); in assay [2] (setting [6]), -0.116%.

As to `C=CC(=O)N1CCc2ccc(-n3c(=O)ccc4cnc5ccc(-c6cnn(C)c6)cc5c43)cc21`, the nuclei count, normalised in assay [1] (setting [7]) was found to be 107%; in assay [1] (setting [8]), 102%; in assay [1] (setting [9]), 74.7%; in assay [1] (setting [10]), 48.5%; in assay [1] (setting [11]), 108%; in assay [1] (setting [12]) it was 102%. Further, the nuclei count, normalised was 84.2% in assay [1] (setting [13]) and 37.4% in assay [1] (setting [14]). For the same compound, the p53-positive nuclei, normalised is -0.0335% (inactive) in assay [2] (setting [15]); -0.203% (inactive) in assay [2] (setting [16]); -0.00288% (inactive) in assay [2] (setting [17]); 0.846% (inactive) in assay [2] (setting [18]); -0.0563% in assay [2] (setting [19]); -0.129% in assay [2] (setting [20]). For the same compound, the p53-positive nuclei, normalised was -0.129% in assay [2] (setting [21]) and 0.0284% in assay [2] (setting [22]).

As for `CS(=O)(=O)c1ccc(C(CC2CCCC2)C(=O)Nc2nccs2)cc1` (stereo unspecified), the nuclei count, normalised in assay [1] (setting [7]) was 117%; in assay [1] (setting [8]), 108%; in assay [1] (setting [9]) it was 110%; in assay [1] (setting [10]) it was 109%; in assay [1] (setting [11]) it was 110%; in assay [1] (setting [12]), 104%. The nuclei count, normalised amounted to 100% in assay [1] (setting [13]) and 106% in assay [1] (setting [14]). Moreover, the p53-positive nuclei, normalised was 0.258% (inactive) in assay [2] (setting [15]); 0.124% (inactive) in assay [2] (setting [16]); 0.01% (inactive) in assay [2] (setting [17]); -0.00666% (inactive) in assay [2] (setting [18]); -0.031% in assay [2] (setting [19]); -0.122% in assay [2] (setting [20]). Moreover, the p53-positive nuclei, normalised was 0.0254% in assay [2] (setting [21]) and -0.0737% in assay [2] (setting [22]).

Values taken from PubChem BioAssay AID1508601 (ICCB-Longwood Screening Facility, Harvard Medical School, 2020).
